# Laboratory results published in the supplement of paper PMC3334620.
# Over roughly 33,000 sequences, “E-score (-0.5 to 0.5)” has its median near -0.012; the highest 2% begin near 0.29. Shown is part of a subset that was picked to be rich in the highest values.
# Molecular target: T1, Ybr033w (UniProt P38073)
# T1 sequence: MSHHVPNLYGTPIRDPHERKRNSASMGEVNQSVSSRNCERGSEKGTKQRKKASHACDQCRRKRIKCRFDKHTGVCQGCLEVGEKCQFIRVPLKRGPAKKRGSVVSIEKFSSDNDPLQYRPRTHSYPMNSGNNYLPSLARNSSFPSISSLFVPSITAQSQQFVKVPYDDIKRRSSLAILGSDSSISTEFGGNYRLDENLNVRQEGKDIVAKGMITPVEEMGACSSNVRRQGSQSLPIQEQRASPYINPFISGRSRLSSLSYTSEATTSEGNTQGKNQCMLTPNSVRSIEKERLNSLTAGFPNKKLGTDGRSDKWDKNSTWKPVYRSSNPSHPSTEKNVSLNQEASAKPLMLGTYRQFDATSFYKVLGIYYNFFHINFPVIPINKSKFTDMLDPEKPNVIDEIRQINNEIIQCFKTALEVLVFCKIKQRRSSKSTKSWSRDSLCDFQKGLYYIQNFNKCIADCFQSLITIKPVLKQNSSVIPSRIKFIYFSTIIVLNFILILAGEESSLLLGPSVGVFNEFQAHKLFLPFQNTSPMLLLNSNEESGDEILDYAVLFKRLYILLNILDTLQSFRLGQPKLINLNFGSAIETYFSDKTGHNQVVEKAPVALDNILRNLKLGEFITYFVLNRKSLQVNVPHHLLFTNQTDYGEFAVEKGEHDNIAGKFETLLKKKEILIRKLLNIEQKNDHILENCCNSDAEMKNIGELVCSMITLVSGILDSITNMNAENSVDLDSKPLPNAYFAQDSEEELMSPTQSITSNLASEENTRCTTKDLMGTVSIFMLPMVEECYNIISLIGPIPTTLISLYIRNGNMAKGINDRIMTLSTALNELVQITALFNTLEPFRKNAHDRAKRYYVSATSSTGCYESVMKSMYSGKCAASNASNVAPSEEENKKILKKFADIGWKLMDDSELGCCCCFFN
# Assay: PBM E-score (8-mer binding enrichment) (E-score (-0.5 to 0.5)); higher = stronger / more preferred TF binding
# Conditions: protein concentration: 200 nM; construct: GST-full length
# Procedure: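 Universal 'all 10-mer' protein binding microarrays (Agilent AMADID 015681) probed with GST-tagged S. cerevisiae TFs (full-length or DBD) made by in vitro transcription/translation (PURExpress), about 100-200 nM. Bound TF was detected with fluorescent anti-GST. Each ungapped 8-mer (which stands for itself and its reverse complement) is scored by the PBM enrichment score (E-score), a modified Wilcoxon-Mann-Whitney statistic from -0.5 to +0.5, computed with the Universal PBM Analysis Suite. Scale: above 0.35 generally sequence-specific binding.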
row,Sequence,PBM E-score
1,CTTTAATC,0.145
2,CAAATAGG,0.00709
3,TGGGTGAA,0.15
4,AATTTTTC,0.31
5,ATTAAAAG,0.223
6,ACCCAGGG,-0.287
7,CAATGATA,0.126
8,CCCCTTTC,-0.262
9,CTTAAATA,0.114
10,CATAATCC,0.0679
11,ATCTATCA,0.302
12,AAATTAAA,0.339
13,CATTACGA,0.0351
14,TGGGGAAA,0.0688
15,AGGGAAAT,0.00233
16,CCGGAAGC,0.0751
17,ATAAAATG,0.219
18,CTATATCC,0.159
19,ACATCGCT,-0.101
20,CATTGAAC,0.124
21,AATCCGCA,0.119
22,GAAATTAA,0.294
23,GTCTTGCA,0.0132
24,CTGCAAAA,0.022
25,AAACGCAG,-0.0761

row,Sequence,PBM E-score
1,GAAGAACC,0.248
2,ATATTCCG,0.428
3,ACTTTATC,0.277
4,ATTTTCTG,0.0635
5,ACTGCAGC,-0.136
6,AGAGTAAT,0.313
7,ATCTCATG,0.0775
8,AAGAGGGG,-0.226
9,CTCTATTA,0.152
10,GAGGAACA,0.171
11,CCCAGTTA,-0.0098
12,TGGTCGAA,-0.209
13,GCTTGAAA,0.0485
14,GCGATTTA,0.0771
15,ATCTAGAA,0.214
16,ATAAATCA,0.223
17,CGGAACCA,0.141
18,CGGTGATA,0.178
19,GATATACA,0.144
20,CTCTATCA,-0.0434
21,AGGCAACT,0.174
22,ACAATATG,0.199
23,AAGTAATG,0.141
24,GGTATTTA,0.125
25,ACAATAAC,0.246

row,Sequence,PBM E-score
1,GATTAATA,0.328
2,CTCTGCGA,-0.0389
3,ATTGTTTG,0.118
4,ATATTAAT,0.314
5,CCCGGTTC,-0.0468
6,CCGAAGTC,-0.0348
7,GATCTGCA,-0.215
8,ATTCCACC,0.208
9,CCCGCCTC,-0.17
10,CGAACAAC,0.077
11,AATCAGCT,0.185
12,ATGGCCTG,-0.16
13,ATGTGTTA,0.163
14,ATCTTGCA,0.294
15,AATTTTAA,0.285
16,ACATAATA,0.247
17,AAAGGATG,0.163
18,ACAATCCG,0.0606
19,CCTATTAA,0.139
20,CAATGACG,-0.158
21,ACCAGCAC,-0.0392
22,ATTCCGGG,0.188
23,ATAATATA,0.321
24,TATTTGGA,0.082
25,AAAGTTAA,0.323

row,Sequence,PBM E-score
1,AGAAAGTC,0.173
2,AAGGGAGA,-0.166
3,ACATTCCC,0.0614
4,AACTTGAA,0.251
5,CGGAATAG,0.126
6,CACTGTTC,-0.00287
7,GGACGCGA,-0.0773
8,AAATTTAG,0.278
9,AGAATGGA,0.0873
10,CGTCCCTC,-0.217
11,GATTTCGA,-0.0493
12,ATTTATTA,0.293
13,CTTCGCCC,-0.143
14,GGATAATA,0.349
15,AATAATAA,0.399
16,AGATAAAC,0.216
17,AATTGTTG,0.114
18,AAAATTAC,0.22
19,ACCTCGGA,0.0486
20,TATATATA,0.28
21,TACGGGGA,-0.183
22,GATAAACA,0.298
23,CCCCTATC,-0.337
24,ATTACAGC,-0.21
25,ATACTTTC,0.177

row,Sequence,PBM E-score
1,CGAAAATC,0.222
2,GATAATCC,0.375
3,AACTAATA,0.298
4,CGCCCAGA,-0.174
5,AAATGTTA,0.149
6,AAATTAGG,0.138
7,CGATTAAC,0.103
8,GACCAGGC,-0.164
9,ACATTGCG,0.0729
10,ATCAGAAA,0.044
11,AGAAATTA,0.352
12,ATTTAGTC,0.0709
13,GTCTAATA,0.0847
14,ATTTTGTG,0.291
15,ATTTTTGG,0.0437
16,TTGGGAAA,0.294
17,AGTTATTG,0.223
18,AGAGACTA,-0.0151
19,CCAAATTA,0.269
20,AATATACA,0.316
21,ATTCACAA,0.294
22,AAAGATAC,0.12
23,GATATTCA,0.12
24,AATTAACC,0.158
25,AAGGAACA,0.283

row,Sequence,PBM E-score
1,CCGGATAG,0.0368
2,GTGTATTA,0.28
3,CCAAGTCA,-0.0141
4,GGAAATCC,-0.00538
5,AATATTAA,0.349
6,CATTCTGC,0.09
7,ATATTCCA,0.395
8,AAAAATCC,0.287
9,AATGCAAA,0.274
10,GAATTATC,0.305
11,CTAACGAA,0.0607
12,AGATGAAA,0.0735
13,CTGGCAGA,-0.00651
14,AGATACAA,0.292
15,ACGACCAG,-0.158
16,CAATAATA,0.292
17,CAAATAAC,0.214
18,TATAAACA,0.247
19,AAAGATCC,0.3
20,ATGCGTGG,-0.346
21,GGATTATA,0.244
22,GGATATTA,0.144
23,ACTAGTCT,-0.0233
24,GATTAATC,0.435
25,AATATCGG,0.198

row,Sequence,PBM E-score
1,AACTCTGG,-0.0682
2,GATGTCAA,0.0645
3,CATTTTAC,0.298
4,AGTTCTTC,0.3
5,GGGTATGA,0.0197
6,AAAATTAT,0.358
7,GTGGTCGA,-0.198
8,ACGTCAGG,-0.168
9,AATATTAC,0.283
10,AGAACCGC,0.096
11,AGCTCACG,-0.088
12,ATTCAGTA,0.13
13,CTCACTTA,0.0375
14,AATTCCCA,0.171
15,AATTAAAC,0.377
16,TTATTCAA,0.253
17,ATCGACAC,-0.0724
18,GAAATTCA,0.228
19,CCGGATCA,0.345
20,CATATTCC,0.0424
21,ACACGTGT,-0.0649
22,CGGATGAA,0.371
